# Measurements: PubChem BioAssay (EPA / NIEHS)
# Several values for one entry are separate records, joined by “and”; a condition that tells them apart may be missing. Equal values may be shown once. Records with an inconclusive call do not appear. More than one record can exist for a structure, and the calls need not agree. Activity calls are given as the source filed them. The calls were made as follows, unless noted: active = hit-call score of the fitted dose curve at least 0.9, where 1 is the maximum; inconclusive = response in the unintended direction; inactive = score below 0.9.
# How the values were obtained:
# [1] = TOX21_p53_BLA_p2_viability: Viability Assessment in the Tox21 HCT-116 p53 Agonism Beta-lactamase Assay, Phase 2 (AID 2283591);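 also: actives lower the ATP signal meaning cytotoxicity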
# Method in brief: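 HCT116 p53-bla cells, 4000/well, dosed after 5 h plating (217-fold dilution of DMSO stocks) and incubated 16 h at 37C. Viability taken as cellular ATP by CellTiter-Glo luminescence after 30 min RT; signal loss marks cytotoxicity.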
# [2] = biological target: Cellular tumor antigen p53 (Homo sapiens) (UniProt P04637); test: TOX21_p53_BLA_p2_ratio: Tox21 HCT-116 p53 Agonism Beta-lactamase Assay, Ratio, Phase 2 (AID 2283592)
# Method in brief: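 An inducible beta-lactamase reporter in HCT116 cells signals p53 pathway activation. After 16 h chemical exposure at 37C, cells load CCF4-AM substrate for 2 h at room temperature; activity is the cleaved/uncleaved emission ratio relative to DMSO.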
# [3] = TOX21_p53_BLA_p3_viability: Viability Assessment in the Tox21 HCT-116 p53 Agonism Beta-lactamase Assay, Phase 3 (AID 2283593);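 also: cells exposed to compound for 16 h before reading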
# Method in brief: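 HCT116 cells, 4000/well, dosed 5 h after plating by pin transfer (217-fold dilution from DMSO stock) and incubated 16 h at 37C, 5% CO2. Viability read as ATP luminescence with CellTiter-Glo after 30 min at room temperature.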
# [4] = biological target: Cellular tumor antigen p53 (Homo sapiens) (UniProt P04637); test: TOX21_p53_BLA_p4_ratio: Tox21 HCT-116 p53 Agonism Beta-lactamase Assay, Ratio, Phase 4 (AID 2283601)
# Method in brief: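 HCT-116 p53 beta-lactamase reporter cells (4000/well) preincubated 5 h, then compound (217-fold dilution of DMSO stock) for 16 h at 37C. CCF4-AM substrate added 2 h at room temperature; 460/530 nm emission ratio fitted upward versus DMSO.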
# [5] = biological target: Cellular tumor antigen p53 (Homo sapiens) (UniProt P04637); test: TOX21_p53_BLA_p3_ratio: Tox21 HCT-116 p53 Agonism Beta-lactamase Assay, Ratio, Phase 3 (AID 2283596)
# Method in brief: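 HCT116 p53-bla cells (4000/well) given compound in DMSO (217-fold dilution) after 5 h, incubated 16 h at 37C. CCF4-AM substrate 2 h at room temperature; 460/530 nm emission ratio, gain fitted against DMSO.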
# [6] = TOX21_p53_BLA_p4_viability: Viability Assessment in the Tox21 HCT-116 p53 Agonism Beta-lactamase Assay, Phase 4 (AID 2283597);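 also: hits lower the luminescence signal meaning cytotoxicity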
# Method in brief: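 Compound exposure of HCT116 cells lasts 16 h at 37C, 5% CO2, with DMSO stocks diluted 217-fold. Cellular ATP is then quantified by CellTiter-Glo luminescence after 30 min at room temperature.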
# [7] = biological target: Cellular tumor antigen p53 (Homo sapiens) (UniProt P04637); test: TOX21_p53_BLA_p5_ratio: Tox21 HCT-116 p53 Agonism Beta-lactamase Assay, Ratio, Phase 5 (AID 2283599)
# Method in brief: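 HCT-116 p53-bla cells (4000/well) plated 5 h, dosed with compound (217-fold DMSO dilution) for 16 h at 37 C; CCF4-AM substrate 2 h at room temperature. Activity is the 460/530 nm emission ratio (405 nm excitation), fitted in gain-of-signal direction versus DMSO.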
# [8] = TOX21_p53_BLA_p5_viability: Viability Assessment in the Tox21 HCT-116 p53 Agonism Beta-lactamase Assay, Phase 5 (AID 2283600)
# Method in brief: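 Counter-readout for cytotoxicity: ATP-dependent luminescence from CellTiter-Glo, read in the beta-lactamase wells after 30 min at RT, following a 16 h compound exposure at 37C.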
# [9] = CCTE_Harrill_HTTr_Viability_MCF7: CCTE's 6-hour Cell Viability Assessment for the High-Throughput Transcriptomics (HTTr) Platform, in MCF-7 cells cultured in DMEM + 10% fetal bovine serum, Harrill Lab (AID 2284010; active = hit-call score of the fitted dose curve at least 0.9, where 1 is the maximum; inactive = score below 0.9)
# Method in brief: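 Membrane integrity was scored by high-content imaging of propidium iodide dye exclusion after a 6 h exposure across an eight-point dilution series. Data were fitted bidirectionally relative to DMSO as negative control and baseline.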
# [10] = CCTE_Harrill_HTTr_Apoptosis_MCF7: CCTE's 6-hour Apoptosis Assessment for the High-Throughput Transcriptomics (HTTr) Platform, in MCF-7 cells cultured in DMEM + 10% fetal bovine serum, Harrill Lab (AID 2284011; active = hit-call score of the fitted dose curve at least 0.9, where 1 is the maximum; inactive = score below 0.9)
# Method in brief: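 Cells are dosed with test chemicals at eight concentrations and imaged 6 hours later for caspase-3/7 activity using a green fluorogenic detection reagent. Activity is fitted in both directions against DMSO controls.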
# [11] = ACEA_ER_AUC_viability: ACEA Biosciences xCELLigence Real-Time Cell Analysis on Estrogen Receptor Agonism for Viability (AID 2283782);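 also: continuous compound exposure with impedance area under curve over 80 h; hit means loss of impedance signal meaning reduced cell growth or viability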
# Method in brief: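 T47D cells preconditioned in phenol red-free RPMI with charcoal-stripped FBS, then dosed with 8-point 1:4 series from 100 uM (up to 0.5% DMSO). Impedance monitored up to ~80 h; area-under-curve loss versus DMSO taken as viability.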
# PGR (gene 5241) [12] = biological target: PGR (gene 5241) (UniProt P06401); test: TOX21_PR_BLA_Followup_Antagonist_ratio: Tox21 HEK293 Progesterone Receptor (PR) Antagonism Beta-lactamase Follow-Up Assay, Ratio (AID 2283934)
# Method in brief: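 PR-UAS-bla HEK293T cells in medium with 2% charcoal-stripped FBS were treated with compounds plus 1 nM (final) promegestone (R5020) for 16 hr at 37C. LiveBLAzer B/G FRET substrate was then added for 2 h at room temperature; signal is cleaved/uncleaved substrate ratio versus DMSO.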
# [13] = TOX21_PR_BLA_Followup_Agonist_viability: Viability Assessment in the Tox21 HEK293 Progesterone Receptor (PR) Agonism Beta-lactamase Follow-Up Assay (AID 2283935);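 also: signal loss means lower viability so actives are cytotoxic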
# Method in brief: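 PR-UAS-bla HEK293T cells in 2% charcoal-stripped FBS medium, compound added after 6 hr plating, 16 hr at 37C/5% CO2. After bla FRET read, CellTiter-Glo added; luminescence read after 30 min at room temperature; signal loss marks cytotoxicity.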
# [14] = TOX21_PR_BLA_Followup_Antagonist_viability: Viability Assessment in the Tox21 HEK293 Progesterone Receptor (PR) Antagonism Beta-lactamase Follow-Up Assay (AID 2283936);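 also: hits lower the luminescence signal meaning cytotoxicity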
# Method in brief: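 PR-UAS-bla HEK293T cells (3,000/well, 2% charcoal-stripped FBS) given compound plus R5020 agonist, 16 h at 37C. CellTiter-Glo added after bla read, 30 min at room temperature; luminescence loss indicates cytotoxicity.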
# PGR (gene 5241) [15] = biological target: PGR (gene 5241) (UniProt P06401); test: TOX21_PR_LUC_Followup_Antagonist: Tox21 HEK293 Progesterone Receptor (PR) Antagonism Luciferase Follow-Up Assay (AID 2283938);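 also: curve fitted upward as signal gain over DMSO baseline despite antagonist label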
# Method in brief: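 A follow-up to the PR bla screen using HEK293-PR-A-luc cells, multiplexed with cell viability to flag cytotoxicity. Reporter luminescence after 16 h compound exposure was analysed relative to DMSO.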
# [16] = TOX21_PR_LUC_Followup_Antagonist_viability: Viability Assessment in the Tox21 HEK293 Progesterone Receptor (PR) Antagonism Luciferase Follow-Up Assay (AID 2283940)
# Method in brief: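 HEK293-PR-A-luc cells, precultured 5 days in assay medium with 10% charcoal-stripped FBS, were seeded at 3,000 cells/well, treated with compounds in DMSO for 16 h at 37C, and viability was read as cellular ATP by CellTiter-Glo luminescence.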
# [17] = TOX21_PR_LUC_Followup_Agonist_viability: Viability Assessment in the Tox21 HEK293 Progesterone Receptor (PR) Agonism Luciferase Follow-Up Assay (AID 2283941);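 also: loss of signal means cytotoxicity so actives lower viability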
# Method in brief: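 HEK293-PR-A-luc cells, pre-cultured 5 days in 10% charcoal-stripped FBS, were seeded at 3,000 cells/well, rested 5 h at 37C, then given compound in DMSO for 16 h at 37C. Cellular ATP was read by CellTiter-Glo luminescence; signal loss indicates cytotoxicity.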
# Chain of Cellular tumor antigen p53 (Homo sapiens) (P04637 whole entry, looked up): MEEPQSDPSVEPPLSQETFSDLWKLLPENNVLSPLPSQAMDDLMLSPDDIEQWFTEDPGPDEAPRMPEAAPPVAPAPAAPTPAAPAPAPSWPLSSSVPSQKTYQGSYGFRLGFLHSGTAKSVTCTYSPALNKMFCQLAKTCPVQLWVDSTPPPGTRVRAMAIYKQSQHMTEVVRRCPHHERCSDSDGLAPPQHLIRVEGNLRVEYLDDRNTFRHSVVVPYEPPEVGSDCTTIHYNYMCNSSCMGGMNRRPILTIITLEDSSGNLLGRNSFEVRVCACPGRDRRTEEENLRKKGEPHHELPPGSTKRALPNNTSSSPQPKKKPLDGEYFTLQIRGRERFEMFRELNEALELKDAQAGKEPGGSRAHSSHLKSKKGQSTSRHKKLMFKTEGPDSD
# Chain of PGR (gene 5241) (P06401 whole entry, looked up): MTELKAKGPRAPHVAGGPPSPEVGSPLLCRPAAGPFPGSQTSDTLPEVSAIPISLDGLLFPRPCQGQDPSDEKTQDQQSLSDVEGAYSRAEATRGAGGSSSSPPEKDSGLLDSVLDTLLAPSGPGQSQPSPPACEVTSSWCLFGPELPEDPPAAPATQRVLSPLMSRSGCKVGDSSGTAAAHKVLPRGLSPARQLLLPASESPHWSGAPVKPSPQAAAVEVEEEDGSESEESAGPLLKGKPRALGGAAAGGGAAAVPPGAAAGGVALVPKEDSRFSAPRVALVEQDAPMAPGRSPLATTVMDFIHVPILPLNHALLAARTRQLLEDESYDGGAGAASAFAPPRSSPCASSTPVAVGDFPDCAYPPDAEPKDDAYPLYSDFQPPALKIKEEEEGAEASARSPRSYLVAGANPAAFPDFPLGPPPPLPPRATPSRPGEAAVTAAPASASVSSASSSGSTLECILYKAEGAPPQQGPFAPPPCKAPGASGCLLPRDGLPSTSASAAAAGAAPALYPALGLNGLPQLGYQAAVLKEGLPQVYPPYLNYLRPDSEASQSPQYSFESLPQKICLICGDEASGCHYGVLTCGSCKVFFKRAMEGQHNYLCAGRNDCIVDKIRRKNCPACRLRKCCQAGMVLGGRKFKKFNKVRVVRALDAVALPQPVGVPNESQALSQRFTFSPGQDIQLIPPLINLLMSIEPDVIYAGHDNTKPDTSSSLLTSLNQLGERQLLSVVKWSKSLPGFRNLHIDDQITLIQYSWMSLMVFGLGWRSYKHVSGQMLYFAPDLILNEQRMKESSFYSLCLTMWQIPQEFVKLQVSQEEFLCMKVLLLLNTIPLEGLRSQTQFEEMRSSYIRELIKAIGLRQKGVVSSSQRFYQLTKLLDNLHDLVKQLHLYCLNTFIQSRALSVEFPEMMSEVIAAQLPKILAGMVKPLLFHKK
structure (smiles),measurement,setting,value
C=CCCC=C,outcome,[1],inactive
same,outcome,[2],inactive
same,outcome,[3],inactive
same,outcome,[4],inactive
C#C[C@]1(OC(C)=O)CC[C@H]2[C@@H]3CCC4=C[C@@H](OC(C)=O)CC[C@@H]4[C@H]3CC[C@@]21C,AC50,[1],36.9 µM (active) and 34.4 µM (active)
same,outcome,[2],inactive
same,outcome,[5],inactive
same,outcome,[6],inactive
same,AC50,[7],43 µM (active)
same,outcome,[7],inactive
same,AC50,[8],36.7 µM (active)
same,outcome,[8],inactive
same,outcome,[4],inactive
same,outcome,[9],inactive
same,outcome,[10],inactive
Clc1nnc(Cl)c2ccccc12,outcome,[1],inactive
same,outcome,[2],inactive
same,outcome,[5],inactive
same,outcome,[6],inactive
same,outcome,[7],inactive
same,outcome,[8],inactive
CCN(CC)CCOc1ccc2nc(N(C)C)sc2c1,outcome,[1],inactive
same,outcome,[2],inactive
same,outcome,[5],inactive
same,outcome,[6],inactive
same,outcome,[7],inactive
same,outcome,[8],inactive
CC(NNC(=O)c1ccccc1)c1ccccc1 (stereo not given),outcome,[1],inactive
same,outcome,[2],inactive
same,outcome,[5],inactive
same,outcome,[6],inactive
same,outcome,[7],inactive
C[N+](C)(C)CCOC(=O)CCC(=O)OCC[N+](C)(C)C,outcome,[1],inactive
same,outcome,[2],inactive
same,outcome,[5],inactive
same,outcome,[6],inactive
same,outcome,[7],inactive
CCOc1ccc(O)cc1,outcome,[1],inactive
same,outcome,[2],inactive
same,outcome,[5],inactive
O=C(O)CCC(=O)c1ccc(-c2ccccc2)cc1,outcome,[1],inactive
same,outcome,[2],inactive
same,outcome,[5],inactive
same,outcome,[6],inactive
same,outcome,[7],inactive
COc1ccc(C(=O)Nc2ccccc2CCC2CCCCN2C)cc1 (stereo not given),outcome,[1],inactive
same,outcome,[2],inactive
same,outcome,[5],inactive
same,outcome,[6],inactive
CCCCNCCCC,outcome,[1],inactive
same,outcome,[2],inactive
same,outcome,[5],inactive
same,outcome,[6],inactive
same,outcome,[7],inactive
same,outcome,[8],inactive
CC(CNC(=O)c1cccnc1)NC(=O)c1cccnc1 (stereo not given),outcome,[1],inactive
same,outcome,[2],inactive
same,outcome,[5],inactive
OCCCCCCO,outcome,[1],inactive
same,outcome,[2],inactive
same,outcome,[5],inactive
same,outcome,[6],inactive
same,outcome,[7],inactive
same,outcome,[8],inactive
CN=C(N)NC(=O)Nc1c(C)cccc1C,outcome,[1],inactive
same,outcome,[2],inactive
same,outcome,[5],inactive
same,outcome,[6],inactive
NC(=O)[C@H]1O[C@@H](O)[C@H](O)[C@@H](O)[C@@H]1O,outcome,[1],inactive
same,outcome,[2],inactive
same,outcome,[5],inactive
same,outcome,[6],inactive
same,outcome,[7],inactive
same,outcome,[8],inactive
O=C(OC1C[C@H]2CC[C@@H](C1)[N+]21CCCC1)C(O)(c1ccccc1)c1ccccc1 (stereo not given in full),outcome,[1],inactive
same,outcome,[2],inactive
same,outcome,[3],inactive
same,outcome,[4],inactive
CCOC(=O)[C@H](CCc1ccccc1)N[C@H]1CS[C@H](c2cccs2)CN(CC(=O)O)C1=O,outcome,[1],inactive
same,outcome,[2],inactive
same,outcome,[5],inactive
NCc1ccccc1CC(=O)N[C@@H]1C(=O)N2C(C(=O)O)=C(CSc3nnnn3CC(=O)O)CS[C@H]12,outcome,[1],inactive
same,outcome,[2],inactive
same,outcome,[5],inactive
same,outcome,[6],inactive
same,outcome,[7],inactive
same,outcome,[8],inactive
CC(C)(C)C1(CCc2ccc(Cl)cc2)CO1 (stereo not given),outcome,[1],inactive
same,outcome,[2],inactive
same,outcome,[5],inactive
same,outcome,[6],inactive
same,outcome,[7],inactive
same,outcome,[8],inactive
CO/N=C(\C(=O)N[C@@H]1C(=O)N2C(C(=O)[O-])=C(C[n+]3ccc(N)n3CCO)CS[C@H]12)c1csc(N)n1,outcome,[1],inactive
same,outcome,[2],inactive
same,outcome,[5],inactive
same,outcome,[6],inactive
same,outcome,[7],inactive
same,outcome,[8],inactive
Cc1nc2n(c(=O)c1CCN1CCC(c3noc4cc(F)ccc34)CC1)CCCC2,outcome,[1],inactive
same,outcome,[2],inactive
same,outcome,[5],inactive
same,outcome,[6],inactive
CCC(=O)O[C@]1(C(=O)CCl)[C@@H](C)C[C@H]2[C@@H]3CCC4=CC(=O)C=C[C@]4(C)[C@@]3(F)[C@@H](O)C[C@@]21C,outcome,[1],inactive
same,outcome,[2],inactive
same,outcome,[3],inactive
same,outcome,[4],inactive
CC(C)SCc1ccco1,outcome,[1],inactive
same,outcome,[2],inactive
same,outcome,[5],inactive
same,outcome,[6],inactive
same,outcome,[7],inactive
c1ccc2cc(C3=NCCN3)ccc2c1,outcome,[1],inactive
same,outcome,[2],inactive
same,outcome,[5],inactive
same,outcome,[6],inactive
same,outcome,[7],inactive
CN(C)CCOC(c1ccc(Cl)cc1)c1ccccn1 (stereo not given),outcome,[1],inactive
same,outcome,[2],inactive
same,outcome,[5],inactive
same,outcome,[6],inactive
same,outcome,[7],inactive
Cc1occc1S,outcome,[1],inactive
same,outcome,[2],inactive
same,outcome,[5],inactive
same,outcome,[6],inactive
same,outcome,[7],inactive
Oc1cc(O)c2c(c1)O[C@H](c1ccc(O)c(O)c1)[C@H](O)C2,outcome,[1],inactive
same,outcome,[2],inactive
same,outcome,[5],inactive
same,outcome,[6],inactive
same,outcome,[7],inactive
same,outcome,[8],inactive
CC1(C)CC(OC(=O)CCCCCCCCC(=O)OC2CC(C)(C)NC(C)(C)C2)CC(C)(C)N1,outcome,[1],inactive
same,outcome,[2],inactive
same,outcome,[5],inactive
same,outcome,[6],inactive
NCCNCCNCCN,outcome,[1],inactive
same,outcome,[2],inactive
same,outcome,[5],inactive
same,outcome,[6],inactive
same,outcome,[7],inactive
same,outcome,[8],inactive
CC(COc1ccccc1)N(CCCl)Cc1ccccc1 (stereo not given),outcome,[1],inactive
same,outcome,[2],inactive
same,AC50,[5],23.1 µM (active)
same,outcome,[5],inactive
same,outcome,[6],inactive
same,outcome,[7],inactive
same,outcome,[8],inactive
same,outcome,[4],inactive
same,AC50,[11],88.7 µM (active)
same,AC50,PGR (gene 5241) [12],31.6 µM (active)
same,outcome,[13],inactive
same,outcome,[14],inactive
same,outcome,PGR (gene 5241) [15],inactive
same,outcome,[16],inactive
same,outcome,[17],inactive
same,outcome,[9],inactive
same,outcome,[10],inactive
OCC=CCO,outcome,[1],inactive
same,outcome,[2],inactive
same,outcome,[5],inactive
same,outcome,[6],inactive
same,outcome,[7],inactive
